Assay outcomes from PubChem.
ELG1 repair inh: inhibitors of ELG1-dependent DNA repair in HEK293T cells; HEK293T ELG1-luciferase reporter, luminescence, 16 h; DNA damage induced by 5-fluorouridine; Potency, µM (series often up to 46.1 µM), actives largely listed as inhibitors; 330,000 compounds, 2.3% hits; AID 504467; note: nearly all actives have a fitted effect of over 55% in size
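In this reporter screen, reduction of luminescence relative to DMSO vehicle indicated activity. Compounds and 5-fluorouridine were added together to 2,000 cells per well, incubated for 16 hr at 37 °C, then developed with ONE-Glo.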
HT1080NT lethal: kills 2HG-producing HT-1080-NT fibrosarcoma cells; HT-1080-NT fibrosarcoma viability, CellTiter-Glo ATP luminescence, 48 h; Potency, µM (top dose mostly 46.1 µM), hits mostly cytotoxic; 360,000 compounds, 1.6% hits; AID 686970;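 note: NT is the 2HG producing partner of a matched IDH1 knockdown line; nearly all actives have a fitted effect of over 55% in size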
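Read-out is CellTiter-Glo luminescence after 10 minutes at room temperature, following 48 hours' compound treatment of HT-1080-NT cells (750 cells/well, RPMI, 5% FBS, 37 degrees C).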
TDP1 cell CPT: DT40-hTDP1 cell growth loss with CPT. AID 686979. 420,000 compounds, 12% hits. chicken DT40 Tdp1-/-;hTDP1 cells + 20 nM CPT, ATP luminescence, 48 h. Potency, µM (titrated, usually from 46.2 µM), hits mostly inhibitors; note: nearly all actives have a fitted effect of over 55% in size
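Chicken DT40 Tdp1-/- cells stably complemented with human TDP1 were seeded at 400 cells/well in medium containing 20 nM camptothecin, exposed to pin-transferred compounds, and grown at 37 °C for at least 48 hr. Viability was read as ATP luminescence.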
IL1B secr inh: inflammasome signaling inhibition, IL-1 beta readout; THP-1 LPS/ATP IL-1B secretion, AlphaLISA, 16 h; active compounds read low; activity change, % at 57.5 µM; 360,000 compounds, 4.7% hits; in the data active = activity change below about -50%; inconclusive = mostly about -30% to -49%
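Secreted IL-1B measured by AlphaLISA bead assay after 16 h compound exposure of THP-1 cells; compounds (final up to 57.5 uM) added 1 h before LPS (250 ng/mL) and ATP (1.25 mM) stimulation; lower signal means less secretion.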
DT40 TDP1 no CPT: qHTS for Inhibitors of human tyrosyl-DNA phosphodiesterase 1 (TDP1): qHTS in cells in absence of CPT; DT40 Tdp1-/- hTDP1 cells, no CPT, ATP luminescence, 48 h; Potency, µM (doses to about 46.2 µM), actives largely listed as inhibitors; 420,000 compounds, 15% hits; AID 686978, 2013; note: nearly all actives have a fitted effect of over 55% in size
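Compound effects on proliferation are scored in DT40 Tdp1-/-;hTDP1 cells in the absence of CPT. ATP levels (CellTiter-Glo luminescence) are recorded after a ≥48 hr, 37 °C incubation.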
HT1080 IDH1KD tx: toxicity to HT-1080 IDH1 knockdown cells (counter line). HT-1080 IDH1 knockdown viability, ATP luminescence, 48 h. Potency, µM (highest dose often 46.1 µM), hits mostly cytotoxic. 360,000 compounds, 2% hits. AID 686971
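In this qHTS, HT-1080 cells depleted of IDH1 are exposed for 48 h at 37 °C to compound titrations. Toxicity is scored from CellTiter-Glo luminescence, with DMSO as full viability and medium alone as none.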
Hits are given with their value; . = inactive; ? = inconclusive; / = not tested or not shown. Shown are actives, neighbours in structure and some others; about 19% of the full set was active somewhere. Unless noted, calls come from the whole dose curve; as a rule, active = well fitted curve in the direction sought with a large enough effect; inconclusive = small, poorly fitted or top-dose-only effect, or another doubt; inactive = no such curve, though single readings can be large; an effect the other way counts as inactive or inconclusive.

SMILES	ELG1 repair inh	HT1080NT lethal	TDP1 cell CPT	IL1B secr inh	DT40 TDP1 no CPT	HT1080 IDH1KD tx
O=C(CC(CC(=O)c1ccccc1)c1ccccc1)c1ccccc1	.	.	?	.	?	.
Cc1ccc2[nH]c3c(c2c1)CCCC3NC(=O)CCl (configuration not stated)	17.8µM	1.3µM	6.51µM	-100.4	2.31µM	9.2µM
Cc1cc(NCc2ccccc2)n2ncc(-c3ccccc3)c2n1	?	.	.	.	?	.
COc1ccc(-c2nc3scc(CCNS(=O)(=O)c4c(C)noc4C)n3n2)cc1OC	/	/	.	/	?	/
CCC(Cn1nnc2ccccc2c1=O)NC(=O)Nc1cc(OC)cc(OC)c1 (configuration not stated)	/	/	?	/	.	/
COc1ccc(OCC(=O)Sc2ccc(C)cc2)cc1	.	.	?	.	23µM	.
Cc1nc(-c2ccccc2)sc1C(=O)NS(=O)(=O)c1ccc(CN2CCN(c3ccccc3)CC2)cc1	/	.	.	.	.	.
CCc1nn2c(=O)cc(COC(=O)c3ccc(NC(=O)CCc4ccccc4)cc3)nc2s1	/	/	23.1µM	/	9.2µM	/
COc1cccc(OC)c1C(=O)OCCCOC(=O)c1c(OC)cccc1OC	21µM	.	.	.	.	.
COc1ccc(-n2c(C)cc(/C=C3/SC(=S)N(C)C3=O)c2C)cc1	?	.	21µM	.	18µM	.
COc1ccc2cc(CCNC(=O)c3cccc([N+](=O)[O-])c3)c(=O)[nH]c2c1	?	.	23.1µM	.	?	.
Cc1nc(Nc2ccccc2)sc1-c1ccccc1	?	?	?	.	?	?
CCCCNC(=O)C[C@@H]1C[C@@]2(C(=O)OC)CC(C)(C)CC=C2N(CCc2ccc(OC)c(OC)c2)C1=O	/	.	?	?	?	.
Cc1ccc(C)c(NC(=O)N2CCN(c3nnc(C)c4c(C)n(-c5ccccc5)nc34)CC2)c1	/	/	.	/	.	/
COc1ccccc1NC(=O)c1nnn(Cc2ccccc2)c1NC(=O)C(F)(F)F	.	.	?	.	29µM	.
CCOC(=O)C1(C)CCCN(C(=O)c2c(-c3ccccc3)noc2C)C1 (configuration not stated)	/	.	13µM	.	?	.
COC(=O)c1ccc(C)c(-n2c(=O)n(Cc3ccccc3)c(=O)c3[nH]cnc32)c1	.	.	?	.	21µM	.
O=C(Cn1nc(Cl)nc1Cl)c1ccccc1	.	.	?	.	14.6µM	.
COc1ccc(N2C(=O)C(=O)/C(=C(/O)c3ccc(C)cc3)C2c2cccnc2)cc1 (configuration not stated)	?	.	.	.	.	.
COc1cc(/C=N/NC(=O)c2ccccc2Cl)ccc1Oc1ccc([N+](=O)[O-])cn1	?	.	?	.	?	.
CCCN1CCN(CCCNC(=S)Nc2ccc(OC)cc2)CC1	.	.	.	.	.	.
ClCCn1cnc2c(SCc3ccccc3)ncnc21	/	.	?	-55	1.8µM	?
COC(=O)c1ccc(C(=O)OC)c(NC(=S)N2CCN(C(=O)C3CCCO3)CC2)c1 (configuration not stated)	.	.	.	.	.	.
CCc1nc2ccc(C(=O)NCc3ccc4c(c3)OCO4)cn2c1N(C)CCC(C)C	/	?	?	.	15µM	?
CCOC(=O)C1(CCc2ccccc2)CCN(C2Cc3ccccc3C2)CC1	?	.	?	.	?	.
SMILES	ELG1 repair inh	HT1080NT lethal	TDP1 cell CPT	IL1B secr inh	DT40 TDP1 no CPT	HT1080 IDH1KD tx
O=C(Cn1c(=O)oc2ccccc21)Nc1ccccc1Cl	.	.	.	.	?	.
Nc1cnn(C2OC(CO)C(O)C2O)c(=O)n1 (configuration not stated)	?	.	.	.	.	.
CCn1c2ccccc2c2cc(NC(=O)c3cc(C)on3)ccc21	?	?	?	?	18µM	23µM
CN(C(=O)c1ccccc1Cl)c1ccccc1C(=O)NCCc1ccccc1	.	.	?	.	?	.
O=C(Cn1cnc2onc(-c3ccc(F)cc3)c2c1=O)Nc1cccc(C(F)(F)F)c1	/	/	23µM	/	21µM	/
O=C(Nc1cc(Cl)ccc1-n1cncn1)C1CC1	.	.	.	.	.	.
N#CC(=C(O)COC(=O)CCC1CCCCC1)c1nc2ccccc2[nH]1	/	.	5.8µM	-98.5	5.17µM	.
CN(C)S(=O)(=O)c1cccc(-c2nn(-c3ccccc3)cc2/C=C2\SC(=S)NC2=O)c1	23µM	?	?	.	?	10µM
O=C(Cn1nnc(-c2ccccc2)n1)N/N=C/c1cc([N+](=O)[O-])c(Cl)cc1Cl	.	.	?	.	?	.
C#Cc1ccc([C@@H]2C=C(C(=O)NCc3nc4ccccc4[nH]3)O[C@H](OCC)[C@H]2CCCO)cc1	.	.	?	.	?	.
O=C(COC(=O)c1cc([N+](=O)[O-])ccc1N1CCOCC1)NCc1ccc(Cl)cc1Cl	?	.	?	.	?	.
COc1cccc(C2(CC(=O)N3CCC(c4nc5ccc(F)cc5[nH]4)CC3)CC(=O)N(C)C2=O)c1 (configuration not stated)	/	/	.	/	.	/
CCOC(=O)c1c(CN2CCN(CC#N)CC2)n(C)c2cc(Br)c(OC)cc12	.	?	?	-63	?	21µM
C[C@@H]1CC=C[C@H]2[C@H]1C(=O)N(Cc1ccccc1)[C@H]2c1ccc(-c2cc3ccccc3s2)cc1F	?	.	16µM	.	15µM	.
O=C(Nc1ccc(F)cc1)N[C@H]1CC[C@H](CCNS(=O)(=O)c2cccc(Cl)c2)O[C@@H]1CO	/	.	?	.	?	.
CC(=O)Nc1ccc(S(=O)(=O)NCCC(=O)NCC2COc3ccccc3O2)cc1 (configuration not stated)	.	.	.	.	.	.
CCOc1cc(NC(=O)C2CC2)c(OCC)cc1NC(=O)c1cccc(F)c1	.	.	.	.	.	.
CC(=O)c1ccc(NC(=O)COc2ccccc2-c2nc(-c3ccc(C)cc3)no2)cc1	/	/	.	/	.	/
Clc1ccc(-c2nc3ccc(Br)cn3c2Cc2ccccc2)cc1	/	.	23µM	.	21µM	.
CCN(Cc1ccccc1)C(c1ccc(C)cc1)c1nnnn1C(C)(C)CC (configuration not stated)	.	.	?	.	13µM	?
Cc1ccc2c(C)c(C(=O)N3CCN(c4ncccn4)CC3)oc2c1C	.	.	20.6µM	.	16.4µM	.
CCOC(=O)c1sc(N2C(=O)c3oc4ccc(F)cc4c(=O)c3C2c2ccc(C)cc2)nc1C (configuration not stated)	/	/	.	/	.	/
CCOc1ccc2c(c1)C(C)=CC(C)(C)N2C(=O)Nc1ccccc1	.	.	5.8µM	.	26µM	.
O=c1c2c(nc3c(-c4ccccc4)c[nH]n13)CCCC2	.	.	23.1µM	.	23.1µM	.
